ADAM17 inh – ADAM17 inhibitors, primary screen, biochemical, QFRET; 370,000 tested, 0.83% active; recombinant ADAM17, EDANS/DABCYL FRET peptide cleavage; inhibition, % at 6.95 µM; Disintegrin and metalloproteinase domain-containing protein 17 (Homo sapiens), P78536; AID 720648, 2013;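 active = inhibition above the mean of compounds lying between control limits plus 3 SD, set per campaign, cut at about 8.5% in these data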;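 also: 0% = DMSO-only wells as the low control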
ADAM10 inh – human ADAM10 inhibitors, primary screen, biochemical, QFRET, HTS; Disintegrin and metalloproteinase domain-containing protein 10 (Homo sapiens), O14672; recombinant ADAM10, EDANS/DABCYL FRET peptide cleavage, 3 h; inhibition, % at 7 µM; 370,000 tested, 0.62% active;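 active = inhibition above a per-campaign cutoff equal to the mean of compounds falling between control-based bounds plus 3 SD, cut at about 20% in these data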;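 also: 0% = DMSO wells while the 100% control is not disclosed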
proKLK7 act – proKLK7 zymogen activators, primary screen, biochemical, fluorescence intensity | 370,000 tested, 0.9% active | activation, % at 7 µM | Kallikrein-7 (Homo sapiens), P49862 | purified proKLK7, EDANS-DABCYL substrate fluorescence; 100% is mature enzyme control, 0% vehicle | AID 652039, 2013;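 active = activation above the mean of all tested compounds plus 3 SD, computed per campaign excluding outliers beyond control limits, cut at about 13% in these data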
PLCg1 inh – PLC-gamma1 enzyme inhibitors, primary screen, biochemical, fluorescence, purified enzyme; fluorogenic substrate; inhibition, % at 12.2 µM; 370,000 tested, 0.84% active; AID 720700, 2013; in the data active = inhibition above about 9.5%
PLC-beta3 inh – human PLC-beta3 inhibitors, primary screen, biochemical, fluorescence | inhibition, % at 12.2 µM | 370,000 tested, 0.18% active | AID 720704, 2013 | 1-phosphatidylinositol 4,5-bisphosphate phosphodiesterase beta-3 (Homo sapiens), Q01970 | Purified PLC-beta3, fluorogenic substrate; in the data active = inhibition above about 11%;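 also: 0% = median of compound wells on plate and 100% = full blocker control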
Target sequence (Q01970 whole entry, looked up): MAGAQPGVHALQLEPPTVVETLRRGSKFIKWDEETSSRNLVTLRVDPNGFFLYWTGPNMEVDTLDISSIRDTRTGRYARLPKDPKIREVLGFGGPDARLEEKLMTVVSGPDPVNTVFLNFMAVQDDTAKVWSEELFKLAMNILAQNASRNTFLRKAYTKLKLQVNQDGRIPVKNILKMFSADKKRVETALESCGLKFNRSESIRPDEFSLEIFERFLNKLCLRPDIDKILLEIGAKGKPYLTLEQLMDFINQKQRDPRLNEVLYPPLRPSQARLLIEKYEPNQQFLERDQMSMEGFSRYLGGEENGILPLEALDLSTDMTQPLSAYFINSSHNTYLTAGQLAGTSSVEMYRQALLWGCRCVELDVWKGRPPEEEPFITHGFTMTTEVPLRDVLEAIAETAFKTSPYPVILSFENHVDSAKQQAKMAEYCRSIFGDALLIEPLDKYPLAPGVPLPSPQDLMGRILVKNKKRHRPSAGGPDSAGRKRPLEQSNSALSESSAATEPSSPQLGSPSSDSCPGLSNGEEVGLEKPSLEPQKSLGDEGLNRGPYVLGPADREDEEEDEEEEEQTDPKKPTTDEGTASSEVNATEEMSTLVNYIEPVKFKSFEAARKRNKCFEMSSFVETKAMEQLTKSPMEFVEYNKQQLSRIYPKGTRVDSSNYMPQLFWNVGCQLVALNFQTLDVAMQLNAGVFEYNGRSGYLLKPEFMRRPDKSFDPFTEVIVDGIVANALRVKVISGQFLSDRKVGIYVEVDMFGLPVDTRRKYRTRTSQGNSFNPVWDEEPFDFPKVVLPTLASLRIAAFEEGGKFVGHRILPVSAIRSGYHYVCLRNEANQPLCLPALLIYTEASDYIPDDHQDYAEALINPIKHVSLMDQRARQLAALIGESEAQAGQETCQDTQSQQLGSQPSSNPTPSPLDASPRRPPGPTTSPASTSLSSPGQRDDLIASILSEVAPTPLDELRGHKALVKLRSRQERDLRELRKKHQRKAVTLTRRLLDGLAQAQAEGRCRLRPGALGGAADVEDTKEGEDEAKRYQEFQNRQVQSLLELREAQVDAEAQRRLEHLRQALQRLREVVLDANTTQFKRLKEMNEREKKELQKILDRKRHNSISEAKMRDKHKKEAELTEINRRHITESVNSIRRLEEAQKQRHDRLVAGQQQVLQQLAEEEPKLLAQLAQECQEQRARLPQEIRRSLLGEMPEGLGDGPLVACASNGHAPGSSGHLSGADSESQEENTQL
Numbers without * were called inactive; i = inactive. Hits are enriched below; roughly 2.9% of the tested compounds scored in any of these assays.

SMILES | ADAM17 inh | ADAM10 inh | proKLK7 act | PLCg1 inh | PLC-beta3 inh
Cc1ccccc1NC(=O)c1ccc(Nc2c([N+](=O)[O-])cc([N+](=O)[O-])c3ccccc23)cc1 | 2 | 14 | -1 | 2 | 1
CCn1c(COc2ccccc2)nnc1SCc1ccc(C#N)cc1 | 1 | 13 | 1 | 9.6* | 6
CN(C(=O)c1cccc(S(=O)(=O)N2CCOCC2)c1)c1c(N)n(Cc2ccccc2)c(=O)[nH]c1=O | 1 | -24 | -1 | -3 | -9
CCCOc1ccc(Cn2c(=O)oc3ccc(C)cc32)cc1OC | 7 | 9 | 0 | 6 | 13*
COC(=O)C(C(=O)OC)[C@@H]1C=C[C@H](C[N+](=O)[O-])N(C(C)=O)C1 | -2 | 0 | 0 | 12* | 4
COCCN=c1scc(-c2cccs2)n1/N=C/c1ccc(O)c(O)c1O | 14* | 24* | 0 | -20 | -22
C=CCn1c(COc2ccc3c(c2)CCCC3)nnc1SCC(=O)Nc1cccc(SC)c1 | 16* | 31* | 0 | -2 | 0
CC(=O)Oc1cccc(-c2nc3ccccc3c(=O)o2)c1 | -1 | -1 | 0 | 2 | -3
COc1ccc(N2C(=O)CC(NCc3cccs3)C2=O)cc1 (stereo not given) | 2 | 5 | 1 | 11* | 5
Cc1ccc(S(=O)(=O)N2C(=O)c3cccc4cccc2c34)cc1 | -3 | 1 | 0 | -31 | -56
CCN(CC)c1ccc(N=Nc2ncn[nH]2)cc1 | 2 | 4 | 0 | 3 | 12*
CCOC(=O)CSc1cc(=O)n(C)c2cc(Cl)ccc12 | 0 | -2 | 0 | -1 | 10
Cc1nc2ccc(S(=O)(=O)NCC(=O)Nc3cccc(F)c3)cc2s1 | -3 | -7 | 0 | 2 | 1
C[C@@H]1CN([C@H](C)CO)C(=O)c2cc(Br)cnc2O[C@H]1CN(C)C(=O)c1ccccc1 | 0 | 0 | 0 | 11* | 7
CCCc1cc(-c2[nH]ncc2-c2ccc(C(=O)OCC)o2)c(O)cc1O | -12 | -24 | 0 | -77 | -103
CN(c1ccccc1)c1ccc(/C=C(\CCC(=O)O)c2nc3ccccc3s2)cc1[N+](=O)[O-] | 9.8* | 18 | 0 | -3 | -12
CCN(CC(=O)Nc1ccccc1C(F)(F)F)C(=O)CN1C(=O)NC2(CCCCC2)C1=O | -1 | -2 | 0 | 2 | 4
COc1ccc2c(c1OC)C(=O)OC2CC(=O)c1ccc(O)c(O)c1 (stereo not given) | -1 | 0 | 0 | -5 | -8
CCO[C@@H]1OC(C(=O)O)=C[C@H](c2cn(C(C)=O)c3ccccc23)[C@H]1CCCO | -4 | 1 | 1 | 1 | 2
Cc1nn(C)cc1CN(C)C(=O)c1cc2nc(-c3ccco3)cc(C(F)(F)F)n2n1 | -63 | -214 | 16* | i | i
CCOC(=O)C1CCN(S(=O)(=O)NC[C@H]2O[C@@H](n3cnc4c(N)ncnc43)[C@H](O)[C@@H]2O)C1 (stereo not given in full) | -6 | -10 | -1 | -1 | -2
CCN(CC)S(=O)(=O)c1cccc(-c2n[nH]c(=S)n2/N=C/c2ccc(OC)cc2)c1 | 5 | 13 | 0 | -3 | -3
COC(=O)C1(C(=O)OC)NOC2C(=O)N(c3ccc(Cl)cc3Cl)C(=O)C21 (stereo not given) | 11* | 12 | 0 | -5 | -17
NC(=O)[C@H]1CC2(CC(c3cccc(NC(=O)CC(c4ccccc4)c4ccccc4)c3)=NO2)CN1C(=O)C(c1ccccc1)c1ccccc1 (stereo not given in full) | 13* | 19 | 0 | 13* | 5
COc1ccc(C2c3[nH]c4ccccc4c3C[C@H]3C(=O)N(c4ccccc4C(=O)NCCN4CCOCC4)C(=O)N23)cc1 (stereo not given in full) | 4 | -12 | 0 | -24 | -28
SMILES | ADAM17 inh | ADAM10 inh | proKLK7 act | PLCg1 inh | PLC-beta3 inh
Nc1ccc2ccc(O)cc2c1 | -5 | -22 | 1 | -34 | -45
O=c1[nH]cnc2c1ncn2[C@@H]1C[C@@H](O)[C@H](CO)O1 | -8 | -3 | 0 | 7 | -5
Cc1c(Br)c(=O)oc2c(C)c(O)ccc12 | -294 | i | -3 | i | i
CCOC(=O)N1CCC(NC(=O)CS(=O)(=O)Cc2nc(-c3cccc(OC)c3)oc2C)CC1 | 0 | -1 | 0 | 1 | 3
CC(NC(=O)c1ccccc1Cl)c1nnc(SCC(=O)Nc2ccc(C(=O)O)cc2)n1C (stereo not given) | -3 | 1 | 0 | 2 | 3
Cc1ccc(C2=CC(c3ccccc3)n3ncnc3N2)cc1 (stereo not given) | -164 | i | 53* | i | i
CC1(C)CC(=O)c2sc(NS(=O)(=O)c3ccccc3)nc2C1 | -1 | 2 | 1 | 0 | 5
Cc1[nH]c(=O)[nH]c(=O)c1S(=O)(=O)Nc1ccc(Cl)c([N+](=O)[O-])c1 | -2 | 6 | 0 | 3 | 5
CC1=NN(c2ccccc2)C(=O)/C1=C/c1ccc(Cl)cc1 | 4 | 25* | 0 | 16* | 3
Cc1csc(=O)n1CCC(=O)OCC(=O)Nc1cc(Cl)ccc1[N+](=O)[O-] | -3 | -12 | 1 | 5 | -2
COc1cc2c(cc1OC)CN(CC(=O)Nc1ccc(F)cc1F)CC2 | -5 | -10 | 1 | -12 | -23
O=C(COC(=O)c1ccccc1C(=O)c1ccccc1)Nc1ccc(SC(F)F)cc1 | 9.0* | 16 | -1 | -1 | 2
COc1ccc(C(=S)N2CCCCCC2)cc1 | -2 | 2 | 0 | 9.9* | 2
C[C@H](CO)N1C[C@H](C)[C@@H](CN(C)C(=O)Nc2ccc3c(c2)OCO3)Oc2c(NC(=O)Nc3ccc(C(F)(F)F)cc3)cccc2C1=O | 9.4* | 11 | 0 | -13 | -15
O=C(NC(=S)Nc1ccc(S(=O)(=O)Nc2nccs2)cc1)c1ccccc1 | 0 | 9 | 0 | 6 | 1
COc1ccc(C(CC(=O)c2ccc(O)cc2)S(=O)(=O)c2ccc(C)cc2)cc1 (stereo not given) | -31 | -96 | 46* | -24 | -29
CCN(CC)CCOc1cc2c(nn1)Oc1ccccc1N2C | -210 | i | 16* | i | i
O=C(Oc1cc2oc(=O)cc(-c3ccccc3)c2cc1Cl)C1CCCCC1 | -53 | -144 | 37* | i | i
Cc1ccc(Cl)cc1N1CCN(C(=O)CCCn2c(=O)c3cccn3c3cccnc32)CC1 | 4 | -6 | 0 | 10* | -6

Screening data from PubChem.
